C diff HTS = C. difficile growth inhibition. Clostridium difficile clinical isolate growth, OD600, 24 h; hits give low values. growth activity, negative = inhibition, % at 16 µg/mL (by protocol). actives 0.25% (n = 86,000);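 active means mean growth activity at or below -80% and every replicate also at or below -80%; inconclusive means mean at or below -80% but some replicate above -80%; inactive means mean growth activity above -80%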;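 further: 0% = DMSO wells and -100% = levofloxacin 16 µg/mL wells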
Pf Dd2 growth = blocks growth of Plasmodium falciparum Dd2 parasites | P. falciparum Dd2 growth, SYBR Green, 72 h; hits give low values | activity change, % at 10 µM | actives 2.3% (n = 94,000) | AID 1159554; in the data active means activity change below about -80%; inconclusive means no clear call, values can overlap the other calls
T cruzi growth-1 = inhibitors of T. cruzi proliferation; T. cruzi beta-gal in NIH3T3, GalScreen luminescence, 90 h; inhibition, % at 8.34 µM; actives 5.9% (n = 77,000); AID 624255;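 active means mean inhibition above about 93%, with at least 55% of replicates each passing it, limit read from the data, passing the limit was not always enough; inconclusive means only one of those two conditions holds; inactive means neither condition holds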
T cruzi growth-2 = inhibitors of T. cruzi proliferation. AID 651739. inhibition, % at 8.35 µM. shares compounds with T cruzi growth-1. T. cruzi beta-gal in NIH3T3, GalScreen luminescence, 90 h. actives 72% (n = 5,600);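 active means mean replicate inhibition above about 95% and at least 55% of replicates individually reaching it, limit read from the data; inconclusive means only one of the two criteria is met; inactive means neither criterion is met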
T cruzi growth-3 = inhibitors of T. cruzi proliferation; shares compounds with T cruzi growth-1; T. cruzi beta-gal in NIH3T3, GalScreen luminescence, 90 h; inhibition, % at 2.09 µM; actives 21% (n = 5,600); AID 651740;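 active means mean inhibition above about 95%, with at least 55% of replicates also reaching it, limit read from the data; inconclusive means meets just one of the two conditions; inactive means meets neither condition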;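 further: plate controls were neutral control median for no effect and positive control median for full effect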
3T3 cytotox = cytotoxicity in mouse NIH/3T3 fibroblasts; actives 14% (n = 5,600); shares compounds with T cruzi growth-1; NIH/3T3 viability, CellTiter-Glo ATP luminescence, 90 h; cytotoxicity (signal decrease), % at 8.35 µM;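 active means mean signal decrease across replicates above about 35% based on untreated-well scatter, with enough replicates individually passing, limit read from the data; inconclusive means no rule stated though some were filed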;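 further: 0% = median of neutral control wells and 100% = median of positive control wells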
3T3 cytotox 2 = kills mouse NIH/3T3 fibroblasts; shares compounds with T cruzi growth-1; NIH/3T3 viability, CellTiter-Glo ATP luminescence, 90 h; inhibition, % at 24.9 µM; actives 56% (n = 5,600); AID 651744;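 active means mean loss of cell viability signal at or above a set limit, and enough replicates individually reaching it; inconclusive means meets only the mean limit or only the replicate share; inactive means meets neither condition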;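 further: 0% = median of neutral control wells and 100% = median of positive control wells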
Active calls of the source: *; u = inconclusive; x = not tested or not shown; ! = a repeat was not active. Only some compounds are listed: those with a hit (about 6.7% of all), similar ones and a draw of the others.

SMILES	C diff HTS	Pf Dd2 growth	T cruzi growth-1	T cruzi growth-2	T cruzi growth-3	3T3 cytotox	3T3 cytotox 2
Cc1ccc(S(=O)(=O)N(C)C[C@H]2Oc3c(NC(=O)c4nc5ccccc5s4)cccc3C(=O)N([C@H](C)CO)C[C@@H]2C)cc1	-8	-79	105	x	x	x	x
C[C@@H]1CN([C@H](C)CO)C(=O)Cc2cc(NC(=O)Cc3cn(C)c4ccccc34)ccc2O[C@@H]1CN(C)C	0	3	x	x	x	x	x
COc1ccc(CN(C)C[C@@H]2OCCCC[C@H](C)Oc3ccc(NS(=O)(=O)c4ccc(Cl)cc4)cc3C(=O)N([C@H](C)CO)C[C@H]2C)cc1	16	-57	u	97*	110*	31	103*
C[C@@H]1CCCCO[C@@H](CN(C)C(=O)Nc2cccc3ccccc23)[C@H](C)CN([C@@H](C)CO)C(=O)c2cc(NC(=O)Cc3ccccc3)ccc2O1	12	-81*	95	x	x	x	x
C[C@H]1CN([C@@H](C)CO)C(=O)c2cc(NS(=O)(=O)c3ccc(F)cc3)ccc2O[C@H]1CN(C)Cc1ccc(C(F)(F)F)cc1	15	-8	82	x	x	x	x
O=C(C[C@@H]1CC[C@@H]2[C@H](COC[C@@H](O)CN2S(=O)(=O)c2ccccc2)O1)Nc1ccc(-c2ccccc2)cc1	x	-32	104*	117*	72	17	20
Cc1noc(C)c1NC(=O)N(C)C[C@H]1OCCCC[C@@H](C)Oc2ccc(NC(=O)CCC(F)(F)F)cc2C(=O)N([C@H](C)CO)C[C@@H]1C	-4	45	19	x	x	x	x
Cc1ccc(S(=O)(=O)Nc2ccc3c(c2)C(=O)N([C@H](C)CO)C[C@H](C)[C@H](CN(C)S(=O)(=O)c2ccc(C)cc2)O3)cc1	-3	-55	51	x	x	x	x
Cc1cc(C(=O)Nc2cccc3c2O[C@@H](CN(C)Cc2ccc(C(F)(F)F)cc2)[C@@H](C)CN([C@@H](C)CO)C3=O)n(C)n1	1	-22	96*	79	-7	18	u
C[C@@H]1CCCCO[C@H](CN(C)C(=O)Nc2ccc(C(F)(F)F)cc2)[C@@H](C)CN([C@H](C)CO)C(=O)c2cc(NC(=O)NC3CCCCC3)ccc2O1	-7	-78	113*	108*	87	12	29
C/C=C/c1ccc([C@@H]2[C@@H](CO)N[C@@H]2CN(CC(C)C)C(=O)c2ccccn2)cc1	0	-69	-32	x	x	x	x
C[C@@H]1CN([C@H](C)CO)C(=O)c2cc(NS(C)(=O)=O)ccc2O[C@@H](C)CCCCO[C@@H]1CN(C)Cc1ccc2c(c1)OCO2	4	-4	-39	x	x	x	x
COc1ccccc1-c1cnc2c(c1)C(=O)N([C@H](C)CO)C[C@H](C)[C@H](CN(C)C)O2	0	18	x	x	x	x	x
COc1ccc2c3c(n(C)c2c1)[C@@H](CO)N(C)CC31CCN(C(=O)NC(C)C)CC1	3	17	x	x	x	x	x
O=C(N[C@H]1CC[C@H](CCNC(=O)C2CCCCC2)O[C@H]1CO)c1ccncc1	6	13	76	x	x	x	x
C[C@H]1CCCCO[C@H](CN(C)C(=O)Nc2ccc(C(F)(F)F)cc2)[C@@H](C)CN([C@@H](C)CO)C(=O)c2cc(NC(=O)NC3CCCCC3)ccc2O1	-4	-87*	109*	97*	107*	-1	26
C[C@H](O)C#Cc1ccc2c(c1)O[C@H](CN(C)C(=O)C1CCC1)[C@@H](C)CN([C@@H](C)CO)S2(=O)=O	0	-33	24	x	x	x	x
C[C@@H]1CN([C@@H](C)CO)C(=O)c2cc(NC(=O)CCC(F)(F)F)ccc2O[C@@H](C)CCCCO[C@H]1CN(C)C(=O)NC1CCCCC1	8	-52	20	x	x	x	x
COc1ccc(S(=O)(=O)Nc2ccc3c(c2)CC(=O)N([C@H](C)CO)C[C@H](C)[C@H](CN(C)Cc2ccc(C(=O)Nc4ccccc4N)cc2)O3)cc1	-4	-81*	50	x	x	x	x
COCC(=O)N1CC[C@@H]2[C@H]1c1cc(-c3ccc(OC)cc3)ccc1N(C)[C@H]2CO	-6	20	32	x	x	x	x
C[C@@H]1CN([C@H](C)CO)S(=O)(=O)c2ccc(-c3ccc(F)cc3)cc2O[C@H]1CN(C)Cc1cccc(F)c1	53	-13	61	x	x	x	x
COc1ccc(NC(=O)N2CC3(C2)CN(C(=O)C2CCC2)[C@@H](CO)c2c3c3ccc(OC)cc3n2C)cc1	-9	-29	x	x	x	x	x
C[C@@H]1CN([C@@H](C)CO)C(=O)c2cc(NS(=O)(=O)c3ccccc3)ccc2O[C@@H](C)CCCCO[C@H]1CN(C)S(=O)(=O)c1ccccc1	x	20	31	x	x	x	x
CC(C)NC(=O)N(C)C[C@H]1Oc2ccc(NC(=O)Nc3ccc(C(F)(F)F)cc3)cc2CC(=O)N([C@@H](C)CO)C[C@@H]1C	-4	-35	-10	x	x	x	x
CC(C)NC(=O)Nc1cccc2c1O[C@H](CN(C)Cc1ccc(-c3ccccc3)cc1)[C@@H](C)CN([C@@H](C)CO)C2=O	-2	-29	25	x	x	x	x
SMILES	C diff HTS	Pf Dd2 growth	T cruzi growth-1	T cruzi growth-2	T cruzi growth-3	3T3 cytotox	3T3 cytotox 2
CN1C(=O)c2cc(NC(=O)c3cnccn3)ccc2OC[C@H]2O[C@@H](CC(=O)N[C@@H]3CCN(Cc4ccccc4)C3)CC[C@H]21	-2	-14	107*	97*	88	-27	-20
COc1ccc2c3c(n(C)c2c1)[C@H](CO)N(S(C)(=O)=O)CC31CN(C(=O)C2CC2)C1	-7	-10	x	x	x	x	x
C/C=C/c1ccc(C2[C@@H]3CN(Cc4cccc(OC)c4)C[C@H]2N3)cc1 (stereo partly drawn)	7	-19	x	x	x	x	x
C[C@@H]1CN([C@@H](C)CO)C(=O)c2cc(-c3ccc(C#N)cc3)cnc2O[C@H]1CN(C)C(=O)Nc1ccccc1	-8	12	41	x	x	x	x
C[C@@H]1CN([C@@H](C)CO)S(=O)(=O)c2ccc(C#CC3CCCC3)cc2O[C@H]1CN(C)C(=O)c1cccc(F)c1	x	u	120*	91	100*	41*	106*
CO[C@@H]1CN(C)C(=O)c2ccc(NC(C)=O)cc2OC[C@@H](C)N(Cc2ccc(F)cc2)C[C@H]1C	x	-44	51	x	x	x	x
CC(C)CC#Cc1ccc2c(c1)O[C@H](CN(C)C(=O)Nc1ccccc1)[C@@H](C)CN([C@@H](C)CO)S2(=O)=O	3	-59	125*	105*	u	11	101*
O=C(C[C@@H]1C[C@H]2c3cc(NC(=O)Nc4ccccc4)ccc3O[C@H]2[C@H](CO)O1)NCc1cccc(F)c1	1	-4	104*	-26	-17	15	14
C[C@H]1CN([C@@H](C)CO)C(=O)Cc2cc(NC(=O)Nc3cccc4ccccc34)ccc2O[C@H]1CN(C)Cc1ccc(-c2ccccc2)cc1	9	-75	87	x	x	x	x
C[C@H]1CCCCO[C@H](CN(C)CC2CC2)[C@@H](C)CN([C@@H](C)CO)C(=O)c2cc(NC(=O)C3CCCCC3)ccc2O1	-1	-45	102*	94	70	-25	-43

Source: PubChem BioAssay
